# From PubChem BioAssay AID651692 (Broad Institute, 2012)
# Entries with a potency or affinity are not part of this list. Activity calls are given as the source filed them.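 Rule for the calls: active = fitted half-maximal concentration for loss of cell signal no higher than twice the top valid tested concentration; inconclusive = flat curve at 30 to 70% inhibition, or poor fit; inactive = flat within 30%, signal rise, or potency above limit.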
# Assay: MDA-MB-231 cell growth inhibition, dose response, cytotoxicity control for RAD54 inhibitor project, CellTiter-Glo luminescence, cherry-pick (AID 651692);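 note: more negative values mean stronger loss of viable cell signal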
# Details: MDA-MB-231 viability, 24 h; series mostly up to 26 µM
row,Compound,outcome
1,O=C(Nc1cccc(Cl)c1)c1cc(S(=O)(=O)N2CCOCC2)cs1,inactive
2,Cc1ccc(-c2nc(NCCN3CCOCC3)c3ccccc3n2)cc1,inactive
3,CCN(CC)CCCNC(=O)c1cc2c(=O)[nH]c3ccc(C)cc3c2s1,inactive
4,CC1CCCN(CCCNC(=O)c2cc3c(Cl)nc4ccccc4c3s2)C1 (centres undefined),inactive
5,CCN(CC)CCNC(=S)Nc1ccc2nc(N3CCN(CC)CC3)cc(C)c2c1,inactive
6,C=CC(=O)Nc1ccc(N(C)c2ccnc(Nc3ccc(N4CCN(C)CC4)cc3)n2)cc1,inactive
7,c1ccc(CNc2c3ccccc3nc3ccccc23)cc1,inactive
8,Cc1nnc2c(N3CCN(CCO)CC3)nc3ccccc3n12,inactive
9,COC(=O)Nc1nnc(COc2ccccc2)s1,inactive
10,CCOC(=O)c1c(NC(=O)c2ccc(S(=O)(=O)N3CCOCC3)cc2)sc2c1CCN(C)C2,inactive
11,Cn1nc(-c2ccccc2)cc1NS(=O)(=O)c1ccc(C#N)cc1,inactive
12,COc1ccc(Nc2nc(N3CCCCC3)nc3ccccc23)c(OC)c1,inactive
13,CCN(CC)CCN(C(=O)C1=COCCO1)c1nc2c(OC)ccc(OC)c2s1,inactive
14,CN(C)CCCN(C(=O)c1ccco1)c1nc(-c2ccc(Cl)cc2)cs1,inactive
15,CCCCN(CC)CCCNC(=O)c1cc2c(=O)n(C)c3ccccc3c2n1C,inactive
16,CN1CCN(c2nc(-c3ccncc3)nc3ccccc23)CC1,inactive
17,CCc1ccc2nc3nc(C)cc(C)c3c(N)c2c1,inactive
18,CCN(CC)CCCNC(=O)c1cc2c(-c3ccc(Cl)cc3)nn(C)c2s1,inactive
19,Cc1cccc2c1-c1sc(C(=O)NCCCN3CCCC(C)C3)cc1CO2 (centres undefined),inactive
20,CCOC(=O)c1cnc2c(CC)cccc2c1NCCCN1CCOCC1,inactive

row,Compound,outcome
1,CCCN(CCC)CCCNC(=O)c1cc2c(=O)n(C)c3ccccc3c2n1C,inactive
2,OCCCNc1c2ccccc2nc2ccccc12,inactive
3,Cc1ccnc(SCC(=O)Nc2sc3c(c2C#N)CCC(C(C)(C)C)C3)n1 (centres undefined),inactive
4,Cc1ccc(-c2nc(NCCCO)c3ccccc3n2)cc1,inactive
5,CCOc1cc2nc(-c3ccc(OC)c(OC)c3)nc(NCCCN3CCOCC3)c2cc1OC,inactive
6,COc1ccc(OC)c(Nc2nc(NCCCN(C)C)nc(N)c2[N+](=O)[O-])c1,inactive
7,NCCN1CCN(CCN)CC1,inactive
8,COc1cc2sc3cc(NCC[C@@H]4CCCN4C)ccc3c(=O)c2cc1OC,inactive
9,Cc1c(Cl)ccc(S(=O)(=O)NCCCn2ccnc2)c1Cl,inactive
10,CCN(CC)CCCNc1nc2ccccc2c2nc(-c3ccncc3)nn12,inactive
11,Clc1ccc2[nH]c3c(NCCCN4CCOCC4)ncnc3c2c1,inactive
12,CC(N)c1csc(Nc2nncc3ccccc23)n1 (centres undefined),inactive
13,CN1CCCN(c2cc(-c3ccc4ccccc4c3)nc3ccnn23)CC1,inactive
14,Cc1c(C)n(CCN(C)C)c2ccc(C(=O)OCCN(C)C)cc12,inactive
15,COc1ccc(CCNC(=O)c2cc3c(=O)n4ccccc4nc3n(CCCN3CCOCC3)c2=N)cc1OC,inactive
16,Cc1cc(C)c2nc(C)cc(Nc3ccc(C(=O)NCCO)cc3)c2c1,inactive
17,COc1ccccc1Nc1c2ccccc2nc2ccccc12,inactive
18,CN(C)CCSc1nc(N)c2c3c(sc2n1)CN(C)CC3,inactive
19,CC1CCc2sc3nc(N4CCN(CCO)CC4)n4ncnc4c3c2C1 (centres undefined),inactive
